# Assay results as given in PubChem BioAssay (NCI).
# The panel holds about 83,000 compounds, 20% with a hit somewhere; the sample as a whole holds those more often.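 The endpoint reported here, percent growth, reads 100 for growth as untreated, 0 for no net growth and -100 for all cells dead.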 Values without a mark were called inactive. Active and inactive are the calls of the source. How the source made its calls: active means growth percent below 10; inactive means the rest.
# How the values were obtained:
# Assay in all cases: NCI-60 one-dose screen, 48 h (100 = growth as untreated, 0 = no growth, -100 = all killed)
# Conditions in all cases: 10 µM unless noted
# DU-145 prostate = test system: DU-145 prostate
# K-562 leukemia = test system: K-562 leukemia
# MALME-3M melanoma = test system: MALME-3M melanoma
# MDA-MB-231 breast = test system: MDA-MB-231 breast
# RXF 393 renal = test system: RXF 393 renal
# SF-268 CNS = test system: SF-268 CNS
# SF-295 CNS = test system: SF-295 CNS
# SF-539 CNS = test system: SF-539 CNS
# UACC-257 melanoma = test system: UACC-257 melanoma
# M14 melanoma = test system: M14 melanoma
# HCT-15 colon = test system: HCT-15 colon
# HT29 colon = test system: HT29 colon
# SNB-75 CNS = test system: SNB-75 CNS
# SNB-19 CNS = test system: SNB-19 CNS
# U251 CNS = test system: U251 CNS
# PC-3 prostate = test system: PC-3 prostate
# SK-MEL-5 melanoma = test system: SK-MEL-5 melanoma
# UACC-62 melanoma = test system: UACC-62 melanoma
# LOX IMVI melanoma = test system: LOX IMVI melanoma
# SK-MEL-28 melanoma = test system: SK-MEL-28 melanoma
Compound,growth (DU-145 prostate),growth (K-562 leukemia),growth (MALME-3M melanoma),growth (MDA-MB-231 breast),growth (RXF 393 renal),growth (SF-268 CNS),growth (SF-295 CNS),growth (SF-539 CNS),growth (UACC-257 melanoma),growth (M14 melanoma),growth (HCT-15 colon),growth (HT29 colon),growth (SNB-75 CNS),growth (SNB-19 CNS),growth (U251 CNS),growth (PC-3 prostate),growth (SK-MEL-5 melanoma),growth (UACC-62 melanoma),growth (LOX IMVI melanoma),growth (SK-MEL-28 melanoma)
CCOC(=O)c1c(Nc2ccccc2)nn2c(-c3ccc(Cl)cc3)ccnc12,79.5%,81.1%,84%,75.4%,-10.6% (active),77%,77.5%,71.7%,104%,96.5%,77.8%,83.7%,88%,72.1%,81.5%,80.5%,80.2%,82.8%,64.5%,87.2%
COc1ccc(CCOc2cc3c(cc2OC)CCN(C(=O)NCc2cocn2)C3c2ccc(C)cc2C)cc1 (stereo not given),14.1%,10%,52.2%,20.5%,1.12% (active),21.2%,12.8%,1.43% (active),38%,11.7%,5.53% (active),-2.64% (active),39.2%,22%,5.74% (active),20.1%,-43.2% (active),24%,1.85% (active),38.7%
NS(=O)(=O)c1ccc(Nc2nc(SCc3ccccc3)nc3ccccc23)cc1,61.7%,14.4%,81.7%,53.9%,45.5%,73.2%,59.9%,48.8%,92.8%,75%,39.1%,41%,70.5%,78.2%,60.1%,54.1%,49.8%,70%,52.3%,91.6%
CCNC(=O)N1CCc2cc(OC)c(OCCc3ccc(OC)cc3)cc2C1c1ccc([N+](=O)[O-])cc1C (stereo not given),20.7%,13.7%,63.8%,17.7%,-9.58% (active),32%,10.8%,9.83% (active),46.6%,23.4%,7.24% (active),4.69% (active),21%,28.4%,16.4%,23.4%,0.509% (active),30.4%,7.24% (active),47.8%
O=C(O)c1cn(C2CC2)c2cc(N3CCN(C(=O)CN4C(=O)CSC4=O)CC3)c(F)cc2c1=O,90.5%,102%,103%,81.2%,61.7%,83.5%,106%,88.5%,107%,108%,112%,112%,45.3%,100%,115%,91.2%,102%,91%,102%,101%
O=C(CSc1nc2ccccc2c(=O)n1-c1ccccc1)Nc1cccc(C(=O)/C=C/c2ccccc2Cl)c1,105%,94.8%,113%,99.7%,96.7%,101%,102%,102%,112%,103%,92.7%,102%,85.6%,93.3%,97.7%,99.4%,99.3%,95.5%,103%,107%
CC(=O)Nc1cccc(Nc2nc(N[C@H](C)c3ccccc3)c3ccccc3n2)c1,65%,5.94% (active),71.3%,57.8%,-5.79% (active),62.9%,42.3%,73.9%,58.6%,58.7%,41.5%,41.1%,30.6%,74%,74.4%,45.5%,38.8%,65.5%,45.6%,74.6%
N/C(=N\C(N)=N\c1nc2ccccc2s1)c1ccncc1Cl,45.7%,17.1%,45.7%,45%,8.87% (active),52.6%,-22.2% (active),7.8% (active),79.7%,32.4%,33%,18.8%,7.82% (active),38.2%,31.8%,29.5%,39.2%,28%,41.3%,58.3%
O=C(c1ccc(Cl)cc1)C1[C@H](c2ccc(Cl)cc2)[C@@H](c2ccccc2)NC12C(=O)Nc1ccccc12 (stereo not given in full),65.1%,33.6%,78.7%,53.6%,48%,48.1%,45.6%,74.8%,75.2%,50.2%,35.1%,15.4%,51.1%,70.3%,45.8%,29.1%,75.1%,52.8%,42.4%,81.2%
C[C@@H]1C[C@H]2C(=O)O[C@@H](C)C(NC(=O)[C@H](Cc3cc(F)cc(F)c3)NC(=O)Nc3ccc(Cl)cc3F)C(=O)N3CCC[C@H]3C(=O)N3CCCC[C@H]3C(=O)N[C@@H](CO)C(=O)N2C1 (stereo not given in full),26.2%,23.6%,46.3%,35.2%,-10.3% (active),31.7%,20%,36.2%,15.8%,20.7%,13.2%,35.3%,30.8%,28.1%,30%,15.5%,-2.76% (active),29.5%,29.5%,43.9%
CC1(C)[C@@H](O)CC[C@]2(C)[C@H]3CC[C@@H]4[C@H]5[C@H](C(=O)/C=C\c6ccncc6)CC[C@]5(O)CC[C@@]4(C)[C@]3(C)CC[C@@H]12,38%,9.43% (active),94.3%,-8.43% (active),-13.7% (active),50.2%,93.3%,37.9%,72.8%,67.4%,20.3%,34.7%,21.2%,58.7%,61.1%,67.5%,80.6%,46.9%,5.63% (active),74.8%
O=c1[nH]c(Sc2sc3ccc(Cl)cc3c2CBr)nc(=S)[nH]1,33.9%,12%,27.4%,35.9%,9.12% (active),48.9%,23%,32.1%,44.1%,27.6%,21.2%,91.4%,54%,60.7%,38.7%,26.4%,35.1%,1.82% (active),25.9%,28.4%
Cc1ccc(S(=O)(=O)NCCNc2nc(Nc3ccc(N4CCN(C)CC4)cc3)nc3ccsc23)cc1,102%,0.196% (active),117%,109%,70%,74.9%,98.2%,94.9%,107%,106%,29.2%,63.4%,67.8%,104%,90.8%,87.9%,95.9%,103%,97.8%,103%
COc1ccc(-c2nn(-c3ccc(S(C)(=O)=O)cc3)cc2/C=N/O)cc1,107%,107%,103%,96.7%,103%,108%,106%,92.1%,104%,109%,103%,106%,127%,105%,106%,102%,98.7%,96.6%,102%,96.1%
Nc1nc(-c2cccc([N+](=O)[O-])c2)c(N=Nc2ccccc2)s1,69.5%,32.8%,103%,62%,-16.3% (active),66.4%,63%,71.6%,93.4%,57.7%,38.3%,61.3%,63.2%,81.2%,54.3%,51.2%,42.5%,64%,53.5%,65%
